Reference: PubChem BioAssay
Some of the results follow. Activity calls are given as the source filed them. Unless noted, how the calls were made is not given here.

Assays:
[1] = Brca1-Bard1 BiLC signal decrease – luminescence, single concentration, counter-screen for Mdm2/MdmX interaction inhibitor project, confirmation (AID 504668); settings: Brca1/Bard1 bimolecular luciferase complementation counterscreen, at 8 µM, stronger effect = higher value
[2] = apoptosome-driven caspase-3 activation blockers – biochemical, fluorescence, DEVD-Rh110, 20 µM, confirmation (AID 504614;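 active means mean inhibition of at least 40% at 20 µM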;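 further: plate controls were DMSO wells for no effect and DEVD-CHO caspase inhibitor control wells for full effect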); settings: reconstituted apoptosome, caspase-3 DEVD-Rh110 fluorescence; at 20 µM; stronger effect = higher value
[3] = detection-step artefacts after completed caspase reaction – biochemical, fluorescence, Rh110, 20 µM, artefact control for Apaf-1 inhibitor project, confirmation (AID 504615;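 active means signal rise of 40% or more at 20 µM, treated as a fluorescence artifact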); settings: quenched caspase reaction, at 20 µM, stronger effect = higher value
[4] = target: COP9 signalosome complex subunit 5 (Homo sapiens) (UniProt Q92905); assay: blockers of CSN-driven cullin deneddylation – biochemical, fluorescence polarization, single concentration, SCF-Nedd8OG substrate, confirmation (AID 720654; in the data active means inhibition above about 50%;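 further: 0% = DMSO with enzyme and 100% = no enzyme wells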); settings: Csn5 deneddylation of SCF-Nedd8OG, 90 min, at 16.6 µM, stronger effect = higher value
Chain of COP9 signalosome complex subunit 5 (Homo sapiens) (Q92905 whole entry, looked up, one chain of several): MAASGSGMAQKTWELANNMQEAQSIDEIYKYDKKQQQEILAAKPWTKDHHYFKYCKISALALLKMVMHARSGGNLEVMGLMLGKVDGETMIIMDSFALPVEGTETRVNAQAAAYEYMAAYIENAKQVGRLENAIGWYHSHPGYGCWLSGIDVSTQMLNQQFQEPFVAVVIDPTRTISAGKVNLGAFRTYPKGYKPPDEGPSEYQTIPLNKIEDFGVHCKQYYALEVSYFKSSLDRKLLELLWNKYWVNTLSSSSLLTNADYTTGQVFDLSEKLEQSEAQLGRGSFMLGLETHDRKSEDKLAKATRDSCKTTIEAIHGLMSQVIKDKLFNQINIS

[5] = target: 72 kDa type IV collagenase (Homo sapiens) (UniProt P08253); assay: human MMP-2 inhibitors, single-point check – biochemical, fluorescence, single concentration, counter-screen for CSN deneddylation inhibitor project, confirmation (AID 720655;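 active means corrected plate-normalized z-score of 5 or more, or -5 or less, or inhibition of 15% or more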;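 further: plate controls were DMSO wells with enzyme for no effect and buffer wells lacking MMP-2 for full effect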); settings: recombinant MMP-2, FRET substrate fluorescence, 60 min; at 16.6 µM
Chain of 72 kDa type IV collagenase (Homo sapiens) (P08253 whole entry, looked up): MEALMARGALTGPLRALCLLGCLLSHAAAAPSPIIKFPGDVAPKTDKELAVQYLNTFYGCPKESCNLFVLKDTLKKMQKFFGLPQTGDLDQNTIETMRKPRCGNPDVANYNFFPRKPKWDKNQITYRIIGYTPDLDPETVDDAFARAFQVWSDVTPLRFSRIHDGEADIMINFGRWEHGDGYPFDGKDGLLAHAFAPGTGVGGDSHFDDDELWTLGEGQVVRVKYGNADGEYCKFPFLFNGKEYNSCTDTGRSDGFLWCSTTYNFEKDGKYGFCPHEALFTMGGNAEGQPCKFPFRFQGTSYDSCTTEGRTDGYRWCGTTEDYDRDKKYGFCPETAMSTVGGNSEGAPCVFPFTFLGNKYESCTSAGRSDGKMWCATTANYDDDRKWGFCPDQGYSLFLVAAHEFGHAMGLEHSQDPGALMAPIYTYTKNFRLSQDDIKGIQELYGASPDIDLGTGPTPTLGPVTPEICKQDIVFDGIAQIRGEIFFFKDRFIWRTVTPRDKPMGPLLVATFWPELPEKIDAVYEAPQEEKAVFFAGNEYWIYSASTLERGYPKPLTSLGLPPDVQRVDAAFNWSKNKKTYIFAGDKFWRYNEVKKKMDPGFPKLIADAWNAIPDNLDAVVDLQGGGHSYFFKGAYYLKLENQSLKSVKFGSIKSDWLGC

[6] = target: Prothrombin (Bos taurus) (UniProt P00735); assay: thrombin cleavage blockers, FP readout – biochemical, fluorescence polarization, single concentration, counter-screen for CSN deneddylation inhibitor project, confirmation (AID 720656;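 active means inhibition at or above a set limit, with a fluorescence interference ratio between 0.5 and a set maximum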); settings: bovine thrombin cleavage of Ub4-pepOG, at 16.6 µM, stronger effect = higher value
Chain of Prothrombin (Bos taurus) (P00735 whole entry, looked up): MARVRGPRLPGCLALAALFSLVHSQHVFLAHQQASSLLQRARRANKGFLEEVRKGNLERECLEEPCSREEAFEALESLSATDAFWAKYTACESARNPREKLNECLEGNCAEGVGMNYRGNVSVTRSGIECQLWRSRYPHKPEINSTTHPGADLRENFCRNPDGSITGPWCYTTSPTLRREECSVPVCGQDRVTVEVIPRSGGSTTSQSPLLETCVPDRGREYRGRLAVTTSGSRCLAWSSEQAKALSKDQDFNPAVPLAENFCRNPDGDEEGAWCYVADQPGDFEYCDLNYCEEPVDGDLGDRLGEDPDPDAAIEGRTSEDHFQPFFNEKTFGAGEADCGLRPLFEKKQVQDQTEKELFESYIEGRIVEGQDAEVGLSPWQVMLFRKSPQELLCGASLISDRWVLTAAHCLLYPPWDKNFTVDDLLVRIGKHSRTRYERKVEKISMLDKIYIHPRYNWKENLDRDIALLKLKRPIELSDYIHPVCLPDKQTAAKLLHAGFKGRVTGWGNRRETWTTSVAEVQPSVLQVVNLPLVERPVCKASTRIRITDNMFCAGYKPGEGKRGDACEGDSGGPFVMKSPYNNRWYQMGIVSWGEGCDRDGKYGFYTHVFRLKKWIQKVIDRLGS

[7] = HIF-2a driven luciferase blockers, single dose – luminescence, 786-0 RCC cells, confirmation (AID 651580;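 active means mean inhibition across four replicates of at least 40 percent at the single tested concentration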); settings: HIF-2a luciferase reporter luminescence, overnight, at 18.8 µM, stronger effect = higher value
[8] = HIF-1a luciferase reporter signal reduction – MiaPaCa-2 cells, single concentration, counter-screen for HIF-2a inhibitor project, confirmation (AID 651589;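 active means mean inhibition of the reporter signal across four replicates at the single tested dose of 50% or more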); settings: MiaPaCa-2 HIF-1a luciferase reporter, desferoxamine, overnight; at 18.8 µM; stronger effect = higher value
[9] = target: Tumor necrosis factor receptor superfamily member 10B (Homo sapiens) (UniProt O14763); assay: viability loss of caspase-8 NB7 cells with TRAIL – with/without TRAIL, luminescence panel, confirmation (AID 651596; in the data active means activity above about 50%); settings: NB7 neuroblastoma + caspase-8, TRAIL sensitization, NB7 Caspase-8, with TRAIL, mean of runs, at 10 µM, stronger effect = higher value
Chain of Tumor necrosis factor receptor superfamily member 10B (Homo sapiens) (O14763 whole entry, looked up): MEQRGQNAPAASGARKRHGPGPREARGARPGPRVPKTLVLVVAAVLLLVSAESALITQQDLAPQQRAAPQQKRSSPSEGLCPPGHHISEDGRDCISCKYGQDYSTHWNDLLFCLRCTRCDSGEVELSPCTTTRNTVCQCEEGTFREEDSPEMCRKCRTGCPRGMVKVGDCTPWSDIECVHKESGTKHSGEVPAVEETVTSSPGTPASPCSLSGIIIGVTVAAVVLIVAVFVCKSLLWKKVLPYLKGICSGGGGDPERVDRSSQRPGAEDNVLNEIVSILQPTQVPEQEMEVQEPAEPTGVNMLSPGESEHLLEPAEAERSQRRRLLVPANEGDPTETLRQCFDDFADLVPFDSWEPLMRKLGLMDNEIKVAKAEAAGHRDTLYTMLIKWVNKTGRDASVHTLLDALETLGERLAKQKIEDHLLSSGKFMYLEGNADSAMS

[10] = as above; settings: NB7 neuroblastoma + caspase-8, without TRAIL, NB7 Caspase-8, without TRAIL, mean of runs, at 10 µM
[11] = fluorescence interference of Apaf-1 inhibitor hits, dose response, artefact control for Apaf-1 inhibitor project (AID 588538); settings: fluorescence interference counterscreen, Apaf-1 assay format

With `CCCCN1/C(=C/c2ccc3ccccc3[n+]2CC)Sc2ccccc21` the inhibition [1] was 32.5% (active).

With `O=C(N/N=C/c1c(O)ccc2ccccc12)c1cccnc1` the inhibition [1] was 29.9% (active).

In the case of `CN1CCN(C(=O)CCCN2C(=O)/C(=C/c3ccccc3)SC2=S)CC1`, the inhibition [1] is reported as 30.5% (active).

In the case of `C/C(=N\NC(=O)COc1cccc(C)c1)c1ccc2ccccc2c1O`, the inhibition [1] is reported as 33.6% (active).

With `CC(C)Cn1c(N)c(C(=O)NCc2cccs2)c2nc3ccccc3nc21` the inhibition [2] was 38.4% (inactive), the activation (fluorescence interference) [3] was 5.03% (inactive) and the inhibition [4] was 99.2% (active). For the same compound, the inhibition [5] was 1.55% (inactive) and the inhibition [6] was -0.76% (inactive).

For `CCOc1ccc(N=Nc2ccc(O)c3ncccc23)cc1`, the inhibition [1] was 23.3% (active).

With `O=C(CCl)NCc1c(Cl)cccc1-n1cccc1` the inhibition [1] was 35.6% (active).

With `Cc1oc2c(Cl)c(Cl)c(O)c(CN(C)C)c2c1C(=O)c1ccc(Cl)cc1` the inhibition [1] was 26.8% (active).

For `CN1CCN(C(c2ccc(C(F)(F)F)cc2)c2cc(Cl)c3cccnc3c2O)CC1` (stereo not given), the inhibition [1] was 24.6% (active).

In the case of `Cc1ccc(N=c2c([N+](=O)[O-])nn(-c3ccc4c(c3)OCCO4)n2O)cc1F`, the inhibition [1] is reported as 23.7% (active).

With `C=CCNC(=S)N/N=C(\C)c1ccccn1` the inhibition [1] was 31.6% (active).

With `C=C1C(O)[C@@H]2O[C@]3(CC[C@H](/C=C/C(C)[C@@H]4CC(C)=CC5(O[C@H](C[C@@](C)(O)CO)CCC5O)O4)O3)CC[C@H]2O[C@@H]1C(O)CC(C)[C@H]1OC2(CCCCO2)CCC1C` (stereo not given in full) the inhibition [1] was 33.4% (active).

For `CN1CCN(CCCNC(=O)c2ccc(/C=C3\Oc4ccccc4N(Cc4ccc(Cl)cc4)C3=O)cc2)CC1`, the inhibition [2] was 39.1% (inactive), the activation (fluorescence interference) [3] was 6.39% (inactive) and the inhibition [7] was -0.07% (inactive). For the same compound, the inhibition [8] was 106% (active), the inhibition [4] was -18.2% (inactive) and the inhibition [5] was 11.2% (inactive). The inhibition [6] was -9.75% (inactive), the activity [9] was 41.5% and the activity [10] was 75%.

For `COc1ccc(S(=O)(=O)/N=C2\C=C(NS(=O)(=O)c3ccccc3)C(=O)c3ccccc32)cc1`, the inhibition [2] was 52.3% (active), the activation (fluorescence interference) [3] was -7.09% (inactive) and the IC50 [11] was > 100 µM (inactive).

In the case of `Cc1ccc(-n2nc(C)c3c(C)c(CCC(=O)Nc4ccc(CN5CCCC5)cc4)c(C)nc32)cc1`, the inhibition [1] is reported as 25.5% (active).

For `CCCC(=O)NC(c1cccs1)c1cc(Cl)c2cccnc2c1O` (stereo not given), the inhibition [1] was 24.8% (active).

In the case of `COCCNC(=O)Nc1ccc2nc(-c3ccco3)c(-c3ccco3)nc2c1`, the inhibition [2] is reported as 40.9% (active), the activation (fluorescence interference) [3] is reported as -1.4% (inactive) and the IC50 [11] is reported as > 100 µM (inactive). For the same compound, the inhibition [7] was -38.7% (inactive) and the inhibition [8] was 8.69% (inactive).

With `O=C(Nc1ccc(Cl)cc1)Nc1ccc(N2CCCC2)c(S(=O)(=O)Nc2ccccc2Cl)c1` the inhibition [1] was 24% (active).

In the case of `Cc1cccc(/C=N/NC(=O)c2c(-c3ccccc3)noc2C)c1O`, the inhibition [1] is reported as 35.6% (active).

In the case of `COc1ccccc1-c1cc(C(F)(F)F)nc(S(=O)(=O)CCCC(=O)NC(C)C)n1`, the inhibition [1] is reported as 31.4% (active).

With `COc1ccc(-n2c(SCC(=O)Nc3ncc(Cl)cc3Cl)nc3ccccc32)cc1` the inhibition [1] was 29.2% (active).

For `Cc1cc(Br)cc(/C=N/NC(=O)c2ccc3c(c2)OCO3)c1O`, the inhibition [1] was 33% (active).

In the case of `Cc1cc(C(=O)NC2CCCc3c2cnn3-c2cccc(C)c2C)no1` (stereo not given), the inhibition [1] is reported as 23.6% (active).

For `O=C(/C=C/c1ccc2ccccc2n1)N1CCN(S(=O)(=O)c2ccccc2F)CC1`, the inhibition [1] was 25.5% (active).

In the case of `COc1ccc(C2=Nn3c(nnc3-c3ccccc3F)SC2)cc1OC1CCCC1`, the inhibition [1] is reported as 28.6% (active).

For `O=C(c1ccco1)N1CCN(C(=O)C2CCCc3c2[nH]c2ccc(Cl)cc32)CC1` (stereo not given), the inhibition [1] was 28.5% (active).

In the case of `Cc1cccc(NS(=O)(=O)c2ccc(C)c(C(=O)OCC(=O)Nc3cc(C)on3)c2)c1`, the inhibition [1] is reported as 32.1% (active).

In the case of `Cc1ccc(N=C2NC(=O)/C(=C/C=C/c3ccco3)S2)cc1C`, the inhibition [2] is reported as 26.1% (inactive), the activation (fluorescence interference) [3] is reported as 20.6% (inactive) and the inhibition [4] is reported as 25.6% (inactive). For the same compound, the inhibition [5] was 13.5% (inactive) and the inhibition [6] was 7.38% (inactive).

In the case of `Cc1ccc(O)c(N=Nc2nccs2)c1`, the inhibition [1] is reported as 23.2% (active).

For `COC(=O)[C@@H]1[C@@H](C#N)C2(c3ccccc3-c3ccccc32)N(c2ccc(Cl)cc2)N1C#N`, the inhibition [1] was 32.8% (active).

With `Cc1cc(NC(=O)c2ccc(F)cc2F)n(-c2nc3ccccc3[nH]2)n1` the inhibition [1] was 29.6% (active).

With `Oc1ccc(COCc2ccccc2)c2cccnc12` the inhibition [1] was 28.7% (active).

With `N=c1c(C(=O)NC2CCCCC2)cc2c(=O)n3ccccc3nc2n1Cc1ccco1` the inhibition [1] was 33.2% (active).

In the case of `COc1ccc(C2=Nn3c(nnc3-c3ccccc3F)SC2)cc1OC1CCOC1` (stereo not given), the inhibition [1] is reported as 33.4% (active).

In the case of `Cc1ccc(S(=O)(=O)N2CCOCC2)cc1C(=O)Nc1nc(-c2ccccn2)cs1`, the inhibition [1] is reported as 30.4% (active).

For `CN1CCN(c2cc(N3CCN(C(=O)c4ccco4)CC3)c3c4c(onc24)-c2ccccc2C3=O)CC1`, the inhibition [1] was 24.3% (active).

For `Cc1ccc(O)c(CNCCNCc2cc(C)ccc2O)c1`, the inhibition [1] was 32.6% (active).

For `O=C(COc1ccc([N+](=O)[O-])cc1)Nc1nc(-c2ccccn2)cs1`, the inhibition [1] was 35.6% (active).

In the case of `COc1ccc(-n2nc(C(=O)c3cccs3)cc(-c3nc4ccccc4[nH]3)c2=N)cc1`, the inhibition [1] is reported as 30.8% (active).

For `Cc1ccc(Cc2c(C)c(C#N)c3[nH]c4ccccc4n3c2=O)cc1`, the inhibition [1] was 35.8% (active).

With `C#CCOCCOCCOCCNc1nc(N2CCN(C(=O)CCCCCCCCCCNC(=O)[C@H](CO)n3cc(CCCSC)nn3)CC2)nc(N2CCN(C(=O)CCCCCCCCCCNC(=O)[C@H](CCCCN)n3cc(C[C@@H](C)CC)nn3)CC2)n1` the inhibition [1] was 26.6% (active).

In the case of `CCOC(=O)/C=C/C(=O)Nc1ccc(Oc2ccccc2)cc1`, the inhibition [1] is reported as 24.1% (active).

In the case of `CCN(CC)CCNc1cc(C)nc2c1C(=O)C(=O)C=C2N1CCCCC1`, the inhibition [1] is reported as 28.9% (active).

For `COc1ccc(O)c(/C=N/NC(=O)c2ccc(CSc3nc(C)cc(C)n3)cc2)c1`, the inhibition [1] was 30.7% (active).

With `O=C(Nc1ccccc1)c1ccccc1NS(=O)(=O)c1ccc(Cl)s1` the inhibition [1] was 27.7% (active).

In the case of `CN(C)C=Nc1ncc2c([nH]c3ccccc32)c1C#N`, the inhibition [1] is reported as 23% (active).

For `COc1cc(OC)c2cc(C(=O)N/N=C/c3cccc(OC)c3O)[nH]c2c1`, the inhibition [1] was 33.8% (active).

With `CCc1nc(Nc2ccncc2)c2oc3ccccc3c2n1` the inhibition [1] was 31.6% (active).

With `CCS(=O)(=O)c1ccc(N=Nc2ccc(O)c3ncccc23)c(OC)c1` the inhibition [1] was 31.8% (active).

With `Cc1ccc(C(=O)Nc2nc(-c3ccccn3)cs2)s1` the inhibition [1] was 34.6% (active).

In the case of `CC(C)(C)c1cc(NC(=O)CCl)n(-c2ccccc2)n1`, the inhibition [1] is reported as 24.1% (active).

With `S=C(Nc1ccc(Cl)c(Cl)c1)NC1CCN(Cc2ccccc2)CC1` the inhibition [1] was 28.5% (active).

For `COc1ccc(/C=C2\CCC/C(=C\C=N\N(C)C)C2=O)cc1`, the inhibition [1] was 29.2% (active).

In the case of `Cc1cccc(Cn2nc(C(C)(C)C)cc2C(=O)Nc2ccc(F)cc2)c1`, the inhibition [1] is reported as 31.2% (active).

For `Cc1ccc(-n2ncc3c(SCc4ccccn4)ncnc32)c(C)c1`, the inhibition [1] was 27.6% (active).

With `CCc1ccc(S(=O)(=O)/N=C2\C=C(Nc3ccc(C(=O)O)cc3)C(=O)c3ccccc32)cc1` the inhibition [1] was 33.2% (active).

For `CCCC(O)(CCC)C(=O)NN(C(=O)CCl)c1cccc(C)c1`, the inhibition [1] was 23.7% (active).

In the case of `COc1ccc(-c2oc3ncnc(NCCCN(C)C)c3c2-c2ccc(OC)cc2)cc1`, the inhibition [1] is reported as 28.6% (active).
